Source: PubChem BioAssay (National Center for Advancing Translational Sciences (NCATS))
Hits are enriched below; roughly 3.8% of the tested compounds scored in any of these assays.
GPR32 ag = agonists of human resolvin D1 receptor DRV1 (GPR32); activation, % at 76.9 µM; 48,000 tested, 2.5% active; O75388; AID 1346428; CHO-K1 GPR32 beta-arrestin PathHunter luminescence, 90 min; zero percent set by DMSO-only wells;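 active = activation of at least 60% and not above a set upper limit, about 1 call in 100 departs from these limits; inconclusive = activation of 40% to 60%, or above that upper limit; inactive = activation under 40%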; also: 0% is about no effect
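CHO-K1 cells stably expressing ProLink-tagged GPR32 and Enzyme Activator-tagged beta-arrestin were seeded at 2,500 cells/well overnight, exposed to compounds for 90 min at 37 °C, then read by beta-Gal complementation chemiluminescence after 1 h detection reagent.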
B2AR arrestin ag = beta-arrestin recruitment by human beta2-adrenergic receptor ligands; 44,000 tested, under 10 active; HTLA Tango cells, beta-arrestin recruitment, luciferase luminescence, 18 h; Potency, µM (titrated, usually from 46.1 µM), usual class: activators;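 also: potency is read from the fitted curve at half-maximal effect; 0% = DMSO and full agonism = EC100 isoproterenol or metaproterenol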
Target sequence (P07550 whole entry, looked up): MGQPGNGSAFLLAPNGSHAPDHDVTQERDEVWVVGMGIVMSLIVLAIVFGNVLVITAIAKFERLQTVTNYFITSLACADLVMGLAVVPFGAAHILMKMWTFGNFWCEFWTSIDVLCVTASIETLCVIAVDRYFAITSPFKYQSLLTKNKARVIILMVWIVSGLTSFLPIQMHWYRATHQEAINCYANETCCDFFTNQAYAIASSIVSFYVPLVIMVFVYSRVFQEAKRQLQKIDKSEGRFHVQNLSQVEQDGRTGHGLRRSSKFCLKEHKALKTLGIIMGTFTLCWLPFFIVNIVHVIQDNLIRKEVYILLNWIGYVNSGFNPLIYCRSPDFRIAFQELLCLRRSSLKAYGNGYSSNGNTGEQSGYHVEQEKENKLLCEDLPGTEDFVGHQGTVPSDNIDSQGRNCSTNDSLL
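Tango cells expressing recombinant beta2-AR and beta-arrestin were treated with compounds (up to 46 microM titration) in DMEM with 1% FBS for 18 hr at 37 degrees C. Beta-arrestin recruitment drove tTA-dependent luciferase, read by luminescence; curves were fitted and classed.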
NTMT1 inhibitor = blocks human N-terminal methyltransferase 1 activity; NTMT1 MTase-Glo SAH luminescence, purified enzyme; 59,000 tested, 2.5% active; Q9BV86; Potency, µM (series often up to 114 µM), for the others: at the highest dose activity change, negative = inhibition, usual class: inhibitors;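 also: potency is read from the fitted curve at half-maximal effect; plate controls were DMSO vehicle for no effect and no enzyme for full effect; nearly all actives have a fitted effect of over 65% in size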
GALK inh = GALK (human) enzyme inhibition | P51570 | recombinant GALK, Kinase-Glo ATP luminescence, 1 h | Potency, µM (doses to about 57.5 µM), for the others: top-dose activity, negative = inhibition, hits mostly inhibitors | 44,000 tested, under 10 active | AID 1347072;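 also: plate controls were full GALK reaction for no effect and reaction lacking GALK for full effect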
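Compounds were pinned into ATP buffer, then GALK-galactose mix was added (final 5 nM enzyme, 35 uM ATP, 100 uM galactose, pH 8.0). After 1 h at room temperature, Kinase-Glo Plus was added and luminescence read.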
SKOV3 invasion = blocks SKOV3ip1 adhesion and invasion in omental model. SKOV3ip1-GFP adhesion/invasion on 3D omental model, fluorescence. Potency, µM (titrated, usually from 45.8 µM), for the others: at the highest dose activity change, negative = inhibition, usual class: inhibitors. 46,000 tested, 0.1% active;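 also: potency is read from the fitted curve at half-maximal effect; plate controls were DMSO wells for no effect and tomatine positive control wells for full effect; nearly all actives have a fitted effect of over 65% in size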
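qHTS, 4-pt dose (0.36-46 umol/L); SKOV3ip1-GFP, 1,200 cells/well, no FBS; primary omental fibroblast/mesothelial co-culture 48 h pre-grown; 2 h RT + 16 h 37 C; PBS wash, 4% PFA; GFP count 488/509 nm.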
PTAP-TSG101 blk = inhibitors of HIV-1 PTAP binding to human TSG101, validation; Potency, µM (top dose mostly 115 µM), actives largely listed as inhibitors; 44,000 tested, under 10 active; Q99816; Fluorescence polarization, FITC-PTAP peptide/Tsg101, 20 min; also: potency is read from the fitted curve at half-maximal effect; 0% is about no effect
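Fluorescence polarization binding of Tsg101 binding domain (10 uM final) to FITC-labeled PTAP-motif peptide (50 nM final) in HEPES pH 7.5/NaCl/Tween 20/EDTA/TCEP buffer; 20 min at r.t. Actives by curve class, <25 µM, efficacy <60% inhibition.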
Numbers without * were called inactive; i = inactive; ? = inconclusive; · = no result given; ! = not active in a repeat; [ ] = remark or other dose. Unless noted, calls follow the shape of the dose curve; as a rule, active = well fitted curve in the direction sought with a large enough effect; inconclusive = small, poorly fitted or top-dose-only effect, or another doubt; inactive = no such curve, though single readings can be large; an effect the other way counts as inactive or inconclusive.

SMILES | GPR32 ag | B2AR arrestin ag | NTMT1 inhibitor | GALK inh | SKOV3 invasion | PTAP-TSG101 blk
NC1(C(=O)O)CC1 | -4 | · | · | · | · | ·
CC(CNC(=O)Cn1c(-c2cccs2)cc2ccccc21)c1ccccc1 (stereo unspecified) | -23 | i | 7% | -5% | 0% | i
CCn1c(=O)cc(OCC(=O)Nc2ccccc2Cl)c2ccccc21 | -17 | i | 2% | 1% | 2% | i
COc1cc2c(Nc3ccc(Br)cc3F)ncnc2cc1OCC1CCN(C)CC1 | -4 | · | 35µM*! | · | -10% | ·
O=C(NCc1ccccc1)c1nc(S(=O)(=O)Cc2ccccc2)ncc1Cl | -21 | i | -1% | -2% | ? | i
CCOC(=O)c1ccc(NC(=O)c2cc3cc(C)ccc3n2C)cc1 | 72* | i | 0% | 2% | 2% | i
Cc1ccc(-c2cc(C(=O)Nc3ccncc3)c3ccccc3n2)cc1C | · | · | 0% | · | · | ·
Cc1ccc(-c2cc(C(=O)Nc3ccc(-c4noc(=O)[nH]4)cc3)c3ccccc3n2)cc1C | · | · | 45µM* | · | · | ·
Cc1ccc(N2CCN(C(=O)c3cnc(N4CCCCC4)c4ccccc34)CC2)c(C)c1 | -44 | i | -2% | -1% | 1% | i
c1ccc(Cn2c(-c3ccc(OCC(C4CCNCC4)n4c(-c5ccccc5)nc5ccccc54)cc3)nc3ccccc32)cc1 (stereo unspecified) | · | · | 28µM* | · | · | ·
Cc1cccc(CNC(=O)C2CCCN(S(=O)(=O)c3cn(C)cn3)C2)c1 (stereo unspecified) | -10 | i | 0% | -1% | -9% | i
Cc1cccc(NC(=O)CSc2nc(=O)n(Cc3cccnc3)c3c2CCC3)c1 | -5 | i | -15% | 2% | 1% | i
O=C(c1ccccc1)c1ccccc1NC(=O)c1ccccc1C(=O)O | -7 | i | 7% | 3% | i | i
O=C(Cn1cc(S(=O)(=O)Cc2ccc(F)cc2)c2ccccc21)NCc1ccccc1Cl | -14 | i | -15% | -3% | 0% | i
Cc1ccc(-n2ccnc(NCCc3ccccc3)c2=O)cc1C | 16 | i | 19% | 1% | i | i
CC1(C)OB(c2ccc(O)c3ncc(N4CCNCC4)cc23)OC1(C)C | · | · | 79µM* | · | · | ·
CCOc1ccc(S(=O)(=O)N2CCN(Cc3nc4ccc(C)cc4o3)CC2)cc1 | -7 | i | 4% | -2% | i | i
COc1cccc(NC(=O)CSc2c3c(nc4ccccc24)CCCC3)c1 | 38 | i | -2% | 0% | 11µM* | i
Cc1c(C(=O)N(C)c2cccc(C(F)(F)F)c2)sc2nc3n(c(=O)c12)CCCCC3 | -26 | i | -8% | 4% | 2% | 45µM*
O=C(NCCc1ccc(Cl)cc1)C(=O)NCC(c1cccs1)S(=O)(=O)c1ccccc1 (stereo unspecified) | -4 | i | 16% | 1% | 1% | i
COc1c(Cl)cc(C(=O)Nc2cccc(-c3nc4ccccc4[nH]3)c2)cc1Cl | 106* | i | -2% | 0% | ? | i
Cc1ccccc1-c1nnn(CC(=O)Nc2sc3c(c2C#N)CCC(C(C)(C)C)C3)n1 (stereo unspecified) | 26 | i | 8% | 3% | i | i
CC(=O)N1c2ccc(S(=O)(=O)NCC3CCC(C(=O)Nc4ccc(F)cc4)CC3)cc2CC1C (stereo unspecified) | 68* | i | 16% | 0% | -3% | i
Cc1ccc(C)c(N2CCN(c3nccn4nc(-c5ccc(Br)cc5)cc34)CC2)c1 | 1 | i | -7% | 5% | i | i
N=c1n(CCN2CCCCC2)c2ccccc2n1CC(O)COc1ccc(Cl)cc1Cl (stereo unspecified) | 70* | i | ? | 1% | ? | i
CCC(=O)N1CCc2cc(S(=O)(=O)N(C)c3cccc(C)c3)ccc21 | 63* | i | 4% | 2% | -8% | i
FC(F)(F)c1cccc(Nc2nc3nonc3nc2Nc2ccc(Cl)cc2)c1 | -23 | i | 9% | -7% | 10µM* | i
COC(=O)c1cccc(NC(=O)c2nsc3ccccc23)c1 | -22 | i | 45µM* | 7% | ? | i
